Bioassay records: PubChem, Sanford-Burnham Center for Chemical Genomics
tim23-1 inh: inhibits growth of tim23-1 mutant yeast; S. cerevisiae tim23-1 growth, BacTiter-Glo luminescence, 24 h; inhibition, % at 20 µM; 330,000 compounds, 1.3% hits; AID 463212;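 active = growth inhibition of the mutant yeast at or above 50%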;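 note: temperature-sensitive mutant grown at 25 °C; plate controls were DMSO-treated mutant yeast for no effect and medium wells lacking yeast for full effect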
tim10-1 inh: tim10-1 yeast growth inhibition; S. cerevisiae tim10-1 ts strain growth, BacTiter-Glo, 24 h; inhibition, % at 20 µM; 330,000 compounds, 2.2% hits; AID 463190;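 active = inhibition of at least 40%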;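 note: mutant grown at 25 °C; 0% = DMSO wells with yeast and 100% = wells holding no yeast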
MPTP block: inhibitors of mitochondrial permeability transition pore. 360,000 compounds, 1.4% hits. inhibition, % at 10 µM. isolated mouse mitochondria, Ca2+ swelling absorbance, 30 min. AID 602449;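 active = inhibition of 50% or more, scaled per plate between neutral and stimulator controls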;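 note: 0% = DMSO wells given calcium and 100% = 1 mM EGTA wells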
Mdm2-MdmX inh: inhibitors of human Mdm2/MdmX interaction; SaOS-2 split-luciferase Mdm2/MdmX complementation, luminescence; inhibition, % at 8 µM; 330,000 compounds, 3% hits; AID 485346;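 active = inhibition of at least 50% at 8 µM in the primary screen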
Target sequence (O15151 whole entry, looked up): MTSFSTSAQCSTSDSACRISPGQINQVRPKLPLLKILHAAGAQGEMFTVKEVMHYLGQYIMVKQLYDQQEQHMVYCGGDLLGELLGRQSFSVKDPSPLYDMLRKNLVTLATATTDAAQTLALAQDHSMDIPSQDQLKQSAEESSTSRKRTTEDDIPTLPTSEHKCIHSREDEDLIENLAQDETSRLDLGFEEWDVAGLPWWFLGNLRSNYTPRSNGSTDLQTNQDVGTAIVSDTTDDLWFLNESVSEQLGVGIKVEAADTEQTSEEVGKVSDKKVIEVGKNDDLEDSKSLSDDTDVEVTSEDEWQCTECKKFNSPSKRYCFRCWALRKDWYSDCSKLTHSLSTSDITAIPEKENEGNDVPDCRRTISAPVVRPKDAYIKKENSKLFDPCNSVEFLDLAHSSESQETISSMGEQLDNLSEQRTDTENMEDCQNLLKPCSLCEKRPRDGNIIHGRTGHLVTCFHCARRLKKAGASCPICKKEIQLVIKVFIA
Target sequence (Q00987 whole entry, looked up): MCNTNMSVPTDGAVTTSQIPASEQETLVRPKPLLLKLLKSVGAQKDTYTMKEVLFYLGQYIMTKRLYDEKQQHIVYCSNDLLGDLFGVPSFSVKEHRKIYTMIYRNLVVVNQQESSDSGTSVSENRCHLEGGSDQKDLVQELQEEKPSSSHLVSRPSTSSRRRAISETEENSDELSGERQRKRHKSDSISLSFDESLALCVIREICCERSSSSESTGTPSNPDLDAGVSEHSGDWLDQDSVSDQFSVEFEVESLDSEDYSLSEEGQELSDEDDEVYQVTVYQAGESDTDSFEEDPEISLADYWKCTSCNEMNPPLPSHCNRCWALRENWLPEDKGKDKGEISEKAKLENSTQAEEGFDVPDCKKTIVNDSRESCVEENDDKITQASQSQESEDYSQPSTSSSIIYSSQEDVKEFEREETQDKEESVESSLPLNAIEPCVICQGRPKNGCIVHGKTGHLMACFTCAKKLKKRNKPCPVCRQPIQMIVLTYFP
TIM10 inh: inhibits growth of TIM10 yeast strain; S. cerevisiae TIM10 strain growth, BacTiter-Glo luminescence, 24 h; inhibition, % at 10 µM; 330,000 compounds, 1.4% hits; AID 463195;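 active = inhibition of 40% or more at the single tested concentration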;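 note: wild-type TIM10 isogenic control strain grown at permissive 25 °C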
Mdm2 MdmX conf: human Mdm2/MdmX binding inhibition, confirmed; luminescent assay; 10,000 compounds, 55% hits; shares compounds with Mdm2-MdmX inh; inhibition, % at 8 µM; AID 489028; in the data active = inhibition above about 40%
FLuc counter: inhibits full-length luciferase, flagging false Mdm2/MdmX hits; shares compounds with Mdm2-MdmX inh; AID 504607; SaOS-2 full-length luciferase counterscreen, luminescence; 6,200 compounds, 77% hits; inhibition, % at 8 µM;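 active = mean inhibition at 8 µM reaching about 37%, which flags the compound as non-specific, limit read from the data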;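 note: p53-null SaOS-2 cells with luciferase driven by a doxycycline-inducible promoter; compound on cells about two nights before reading with doxycycline added after day one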
Starred values were filed as active, the others as inactive; . = no result given. Rows were chosen to be rich in hits. Some 6.3% of all compounds tested hit in one or more screens of this group.

SMILES | tim23-1 inh | tim10-1 inh | MPTP block | Mdm2-MdmX inh | TIM10 inh | Mdm2 MdmX conf | FLuc counter
COc1ccc2nc(C(c3ccc(C)cc3)n3c(-c4ccccc4Br)nc4ccccc43)[nH]c2c1 (centres undefined) | . | . | -2 | . | . | . | .
COc1ccc(-c2cccc(-c3cc(=O)oc4cc(OC)cc(OC)c34)c2)cc1 | 37 | -4 | -2 | 78* | -12 | 54* | 68*
CCCCn1c(=N)n(CC(O)COc2ccc(C)cc2)c2ccccc21 (centres undefined) | 4 | 15 | 2 | 58* | 10 | 31 | .
O=P(CCCCCCCCCP(=O)(c1ccccc1)c1ccccc1)(c1ccccc1)c1ccccc1 | 27 | 28 | 2 | 66* | 23 | 30 | .
CC(=O)N(c1ccccc1)c1ccccc1[N+](=O)[O-] | . | . | -2 | . | . | . | .
Cc1ccnc(NC(=O)CCCc2c[nH]c3ccccc23)c1 | -7 | 4 | -2 | 68* | 3 | 36 | .
CC(C)CC1C(=O)N(Cc2cn(Cc3ccco3)nn2)CCS(=O)(=O)N1Cc1ccc(-c2cccc(N(C)C)c2)cc1 (centres undefined) | . | . | -2 | . | . | . | .
O=C(COc1cc2oc(=O)c3c(c2cc1Cl)CCC3)Nc1ccc(CN2CCOCC2)cc1 | -9 | 4 | -1 | 52* | -2 | 19 | .
Cc1nn(CC(=O)NCc2ccccc2)c(=O)c2ccccc12 | -6 | 16 | 0 | -16 | -2 | . | .
CCc1nnc(NC(=O)CCS(=O)(=O)c2ccc(C)cc2)s1 | -7 | -12 | 0 | 42 | -6 | . | .
COc1ccc(-c2nc3c4ccccc4ccn3c2CC2CCCCC2)cc1OC | . | . | 0 | . | . | . | .
COc1cc(/C=C/c2ccc3c(Br)cc(Br)c(O)c3n2)ccc1O | . | . | 6 | . | . | . | .
CC(C)CN1CCC(CN2CCNC(=O)C2=O)CC1 | . | . | -1 | . | . | . | .
Cc1ccc(-c2[nH]c3ccccc3c2C(C[N+](=O)[O-])c2ccco2)cc1 (centres undefined) | 19 | 22 | 0 | 63* | 26 | 23 | .
Cc1ccc(C(=O)N/N=C/c2c(O)ccc3ccccc23)cn1 | 43 | 10 | 1 | 75* | 31 | 82* | 27
CCCc1sc(N/N=C/c2ccccn2)nc1-c1ccc(Br)cc1 | 38 | 3 | 3 | 75* | 17 | 24 | .
O=[N+]([O-])c1cc(Cl)ccc1NCCNc1ncc(C(F)(F)F)cc1Cl | 18 | 21 | 1 | -1 | 18 | . | .
Cc1ccn2c(=O)nc(SCC(=O)N3N=C(c4cccs4)CC3c3ccc(F)cc3)nc2c1 (centres undefined) | 34 | 27 | -1 | 23 | 19 | . | .
O=C(CCS(=O)(=O)c1ccc(Cl)cc1)Nc1nc(-c2ccncc2)cs1 | 9 | 20 | -1 | 97* | 11 | 56* | 26
CNC(=O)c1ccsc1NC(=O)CS(=O)(=O)c1ccc(F)cc1 | . | . | 0 | . | . | . | .
Oc1ccc(/C=N/Nc2nc(-c3ccc(Cl)cc3)cc(C(F)(F)F)n2)cc1 | 24 | 37 | 7 | 57* | 27 | 22 | .
COc1ccc2oc(-c3ccc(NC(=O)c4ccc(N5CCOCC5)c([N+](=O)[O-])c4)cc3)nc2c1 | -42 | -8 | 24 | 56* | -27 | 28 | .
CCCCNC(=O)c1nc(-c2cc3ccccc3[nH]2)oc1-c1ccccc1 | . | . | -1 | . | . | . | .
Cc1ccc(NC(=O)c2ncn(CCCNCC3CCCCC3)n2)cc1C | . | . | -1 | . | . | . | .
COc1cccc(CNC(=O)C2CCC(CNc3nc(=S)[nH]c4ccccc34)CC2)c1 (centres undefined) | -25 | 11 | -1 | 61* | -15 | -2 | .
SMILES | tim23-1 inh | tim10-1 inh | MPTP block | Mdm2-MdmX inh | TIM10 inh | Mdm2 MdmX conf | FLuc counter
O=C1NC(=O)N2CCSC2(Cc2ccccc2)N1 (centres undefined) | . | . | -2 | . | . | . | .
COc1ccc(-n2c(C)c([N+](=O)[O-])c3ccc(O)c(CN4CCCCC4)c32)cc1 | 40 | 34 | 0 | 77* | 19 | 58* | 29
CC1=C(C(=O)N(C(C)C)C(C)C)CC(CC(=O)NCCN2CCOCC2)C(=O)N1Cc1ccc(C(C)(C)C)cc1 (centres undefined) | . | . | 1 | . | . | . | .
COc1ccc(-c2nn(C)c(=O)c3ccccc23)cc1NS(C)(=O)=O | 6 | 1 | 0 | 68* | -6 | 27 | .
N#CC1=C(N)Oc2c(ccc3cccnc23)C1c1ccccc1 (centres undefined) | 25 | 2 | -1 | 75* | -18 | 58* | 54*
CNC(=S)N/N=C/c1c(C)nn(-c2ccccc2)c1Cl | 11 | 27 | 0 | 11 | 2 | . | .
Cc1cccc(C(=O)O/N=C(\N)c2ccc(Cl)cc2)c1 | 34 | 37 | 0 | 51* | 35 | -13 | .
Nc1ccc2nn(-c3cccc4ccccc34)nc2c1 | 45 | 40 | -2 | 53* | 32 | -1 | .
Cn1c(CCN2CCCC2)nc2cc(NS(=O)(=O)c3ccc(Cl)cc3)ccc21 | 3 | 18 | -2 | 69* | 9 | 32 | .
COc1ccc(-c2cc3c(=O)n(CC(=O)Nc4ccc(Cl)cc4)nc(C)n3n2)cc1 | -1 | 0 | -2 | 67* | -10 | 43* | 67*
NC1=NC[C@H](CC2CCCCC2)N1CCc1cc(C(F)(F)F)cc(C(F)(F)F)c1 | 11 | 23 | -2 | 100* | 13 | 81* | 59*
COc1cc2c(c(OC)c1OC)-c1ccc(SC)c(=O)cc1C(NC(=O)C(F)(F)F)CC2 (centres undefined) | . | . | 1 | . | . | . | .
CC[C@]12c3[nH]c4cc(CCC(=O)N(C)C)ccc4c3CCN1C(=O)[C@@H](CC(=O)NC/C=C(\C)CCC=C(C)C)C[C@@H]2C(=O)N1CCN(C(=O)c2ccco2)CC1 | 31 | 13 | 0 | 93* | -1 | 59* | 59*
CCOc1ccc(NC(=O)c2cc(Cl)nc3ccccc23)cc1 | 23 | 19 | 4 | 51* | 1 | 38 | 62*
CN(C)CCn1c(=N)n(CC(O)c2ccc(Cl)c(Cl)c2)c2ccccc21 (centres undefined) | 4 | -23 | -4 | 71* | -23 | 55* | 74*
N#Cc1nc(-c2cccs2)oc1NCc1ccccc1 | 42 | 29 | 2 | 4 | 17 | . | .
COC(=O)[C@@]1(Cc2ccccc2)[C@H]2C(=O)N(Cc3ccccc3)C(=O)[C@H]2[C@H]2CN=C(SCc3ccc(C)cc3)N21 | 44 | 24 | 1 | 58* | 5 | 65* | 46*
CC1=C(C(=O)N2CCCCCC2)CC(CC(=O)NCCN2CCOCC2)C(=O)N1CCCN1CCCC1=O (centres undefined) | . | . | 0 | . | . | . | .
CCCCNC(=O)c1nc(-c2cccs2)oc1-c1ccc(Cl)cc1 | . | . | 2 | . | . | . | .
CCOC(=O)C1=C(N)n2c(s/c(=C\c3cccs3)c2=O)=C(C(=O)OCC)C1c1cccs1 (centres undefined) | 12 | 14 | 1 | 62* | -6 | 50* | 79*
COC(=O)[C@@]1(Cc2ccc(F)cc2)[C@H]2c3cc(C(=O)N(C)C)n(CCc4ccc(OC)c(Br)c4)c3C[C@H]2CN1C(=O)c1ccccc1 | 3 | 27 | -3 | 67* | 6 | 30 | .
COc1ccc(OC)c(Nc2nc(NCCC(C)C)nc(N)c2[N+](=O)[O-])c1 | 27 | 24 | 15 | 42 | 32 | . | .
Cc1c(CN2CCC(C(=O)Nc3cccc(-c4cccc(Cl)c4)c3)CC2)cnn1C | 1 | 10 | 9 | 58* | 2 | 10 | .
